Source: PubChem BioAssay
A selection: hits, their analogues and other compounds. The true share with any hit is near 2.7%.
IDH1 R132H inh – inhibitors of human mutant IDH1 R132H; Potency, µM (top dose mostly 76.6 µM), inactives show at the top dose activity change, negative = inhibition, most hits filed as inhibitors; O75874; 0.093% of 390,000 active; IDH1-R132H enzyme, NADPH consumption, diaphorase/resazurin fluorescence; note: potency is the fitted concentration of half-maximal effect; % is set by controls: 0 for no effect and ±100 for the full control effect; nearly all actives have a fitted effect of over 65% in size
Target sequence (O75874 whole entry R132H, stated change not applied): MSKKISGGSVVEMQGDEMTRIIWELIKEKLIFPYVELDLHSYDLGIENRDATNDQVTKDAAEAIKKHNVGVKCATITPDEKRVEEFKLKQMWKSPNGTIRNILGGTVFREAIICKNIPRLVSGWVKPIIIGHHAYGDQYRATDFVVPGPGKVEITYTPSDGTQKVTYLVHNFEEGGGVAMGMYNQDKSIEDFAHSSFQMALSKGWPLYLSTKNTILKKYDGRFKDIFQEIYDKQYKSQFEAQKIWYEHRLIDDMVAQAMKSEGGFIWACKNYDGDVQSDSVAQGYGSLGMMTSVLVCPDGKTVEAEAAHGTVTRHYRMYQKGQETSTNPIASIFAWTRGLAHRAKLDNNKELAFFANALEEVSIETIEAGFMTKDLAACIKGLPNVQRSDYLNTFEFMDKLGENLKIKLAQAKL
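IDH1-R132H (0.5 ug/mL dispensed) in pH 7.5 Tris buffer was preincubated 30 min with compound, then given a substrate mix of 0.016 mM NADPH and 2 mM alpha-KG for 80 min at room temperature; remaining NADPH was read by diaphorase/resazurin fluorescence.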
12-LOX inh – blocks human arachidonate 12S-lipoxygenase; P18054; purified 12hLO, xylenol orange hydroperoxide absorbance; Potency, µM (top dose mostly 108 µM), for the others: top-dose activity change, negative = inhibition, hits mostly inhibitors; 1.1% of 580,000 active; AID 1671190; note: potency is the fitted concentration of half-maximal effect; % is set by controls: 0 for no effect and ±100 for the full control effect
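Purified human 12hLO (150 nM final) in 25 mM Hepes, 0.01% Triton X-100, pH 7.0 was preincubated 15 min at room temperature with compound. Then 40 uM arachidonic acid was added, 30 min. Hydroperoxide was read by Fe-XO absorbance ratio 573/405 nm.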
LDHA inh – LDHA (human) enzyme inhibition; activity change, % (values are at about 110 or 230 µM); AID 1347041; purified LDHA, NADH/diaphorase-resazurin fluorescence; hits give low values; 0.15% of 480,000 active; in the data active = activity change below about -30%; inconclusive = mostly about -25% to -30%;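 note: plate controls were DMSO wells for no effect and wells without enzyme for full effect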
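Human LDH5 at 2 nM final in Tris HCl pH 7.4 with 0.06 mM NADH and 0.2 mM pyruvate, reacted 5 minutes at room temperature. Remaining NADH coupled via diaphorase/resazurin; resorufin fluorescence read at 0 and 20 minutes, normalized to enzyme-free and DMSO wells.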
Nrf2 block – blocks Nrf2 signaling; A549 ARE-Fluc reporter, luciferase luminescence, 18-24 h; Potency, µM (highest dose often 46 µM), inactives show at the top dose activity change, negative = inhibition, usual class: inhibitors; 2.1% of 360,000 active; AID 504444; note: potency is the fitted concentration of half-maximal effect; % is set by controls: 0 for no effect and ±100 for the full control effect; nearly all actives have a fitted effect of over 60% in size
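In this cell-based qHTS, ARE-driven firefly luciferase in A549 cells reports Nrf2 activity; the luminescent signal after BugLite lysis is the measured value, with a prior CellTiter-Fluor read for cell health.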
Nrf2 ARE act – activators of Nrf2 (ARE) signaling. AREc32 ARE-luciferase reporter (MCF7-derived line), luminescence, 24 h. Potency, µM (highest dose often 46.1 µM), without a hit: at the top dose activation, actives largely listed as activators. 0.31% of 410,000 active; note: potency is the fitted concentration of half-maximal effect; % of control where 0% means no effect; nearly all actives have a fitted effect of over 65% in size
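For detection, Steady-Glo was added and plates sat 30 min at RT; before that, AREc32_Fluc cells grown overnight in OPTI-MEM/5% FBS had been treated with 23 nL compound for 24 hr at 37 deg C.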
A549 tox – A549 cytotoxicity, counter-screen for Nrf2 inhibitors. A549 ARE-Fluc cells, CellTiter-Fluor viability, 18-24 h. Potency, µM (highest dose often 46 µM), for inactives: top-dose activity change, negative = cytotoxicity, most hits filed as inhibitors. 0.16% of 390,000 active. AID 504648; note: potency is the fitted concentration of half-maximal effect; % is set by controls: 0 for no effect and ±100 for the full control effect
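A549 ARE_Fluc cells in 5% FBS OPTI-MEM were exposed to compounds in concentration-response for 18-24 h at 37 deg C. Viability was read by CellTiter-Fluor fluorescence (Ex 405/Em 525) after 30 min, before the luciferase read.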
The depositor's hits bear a star; ? = inconclusive; · = not tested or not shown; [ ] = another dose, or the depositor's remark. Unless noted, calls come from the whole dose curve; as a rule, active = well fitted curve in the direction sought with a large enough effect; inconclusive = small, poorly fitted or top-dose-only effect, or another doubt; inactive = no such curve, though single readings can be large; an effect the other way counts as inactive or inconclusive.

SMILES	IDH1 R132H inh	12-LOX inh	LDHA inh	Nrf2 block	Nrf2 ARE act	A549 tox
COC(=O)c1ccsc1NC(=O)CCS(=O)(=O)c1ccccc1	15%	53%	-1	-15%	13µM*	-3%
Cc1ccc(-c2ccnc(=S)[nH]2)cc1C	·	2.5µM*	0	·	·	·
COc1cc(C(=O)NC(=S)N2CCCCCC2)cc(OC)c1OC	0%	-9%	-4	-4%	0%	4%
O=C(Nc1ccncc1)c1cccc(S(=O)(=O)N2CCCC2)c1	1%	-2%	-5	8.2µM*	0%	-19%
N#CC(C#N)=C1C=CC=CN1/C(=C\c1ccco1)C(=O)c1ccccc1	6%	-20%	1	-5%	-3%	-21%
CCN(CC)c1ccc(/C=N/NC(=O)CNC(=O)C2COc3ccccc3O2)c(O)c1 (centres undefined)	2%	7%	4	23µM*	0%	-14%
CSc1ccc(CN2CCN(Cc3ccc([N+](=O)[O-])cc3)CC2)cc1	9%	?	-8	8.2µM*	4%	-11%
Cc1noc(C)c1C(=O)Nc1nc(-c2cccs2)cs1	-5%	-20%	-6	?	16µM*	11%
O=C(NNC(=S)NC(=O)c1ccc(F)cc1)c1ccc(Cl)cc1	·	18µM*	-18	·	·	·
CC(C)(C(=O)O)c1ccc(Cl)c(Cl)c1	·	-1%	-12	·	·	·
COc1cc2c(cc1OC)C(c1ccccc1)N(CC(=O)Nc1ccc(C(N)=O)cc1)CC2 (centres undefined)	·	?	-8	·	·	·
Cc1ccc(Cn2cccc(NS(C)(=O)=O)c2=O)cc1	7%	7.1µM*	4	4%	0%	4%
Cn1c(=O)c2c(nc(NCCO)n2Cc2cccc(C(F)(F)F)c2)n(C)c1=O	·	9%	16	·	·	·
COc1ccccc1C1(CC(=O)O)CCOC(C(C)C)C1 (centres undefined)	6%	0%	-4	·	0%	-2%
Cc1c(C#N)c(N)nc2c3c(sc12)NC(=O)CC3c1ccc(F)cc1 (centres undefined)	7%	61%	17	29%	0%	-7%
CCCNC(=O)Cn1nc(-c2cccc([N+](=O)[O-])c2)c2ccccc2c1=O	·	-22%	1	·	·	·
CC(C)(Cc1ccc(O)cc1)NC(=O)CC(=O)N/N=C/c1ccc([N+](=O)[O-])cc1	21%	1%	-7	?	0%	3%
CN(C)S(=O)(=O)c1cccc(NC(=O)c2nc(-c3ccccc3)n(-c3ccccc3)n2)c1	·	29%	-15	·	·	·
O=C(NCCOc1ccccc1)c1ccccc1[N+](=O)[O-]	-3%	4%	-17	15%	0%	6%
COc1ccc([C@H]2CC(=O)C=C(c3cccc(Cl)c3O)C2)cc1OC	11%	22µM*	-9	9%	6%	-5%
CC(CC(=O)NCCc1ccccn1)c1ccccc1 (centres undefined)	·	-6%	-6	·	·	·
CN1CCN(c2ccc(Nc3ccnc4cc(Cl)ccc34)cc2)CC1	0%	0%	-4	?	4%	6.5µM*
COc1cccc(N2CCN(C(=O)C3CCCN(S(=O)(=O)c4ccc(Br)s4)C3)CC2)c1 (centres undefined)	0%	-24%	-4	16µM*	5%	-5%
Cc1ccccc1NS(=O)(=O)c1ccc(C(=O)NCC(C)(C)N2CCOCC2)cc1	6%	10%	-4	10µM*	0%	-7%
COC(/C=C(\C)CCC=C(C)C)OC	·	11%[176 µM]	·	·	·	·
COc1cc(-c2nc3n(n2)C(c2ccccc2)C2=C(CCCC2=O)N3)cc(OC)c1OC (centres undefined)	·	?	7	·	·	·
Cc1ccc(C(=O)Oc2coc(CSc3nnc(NC(=O)C4CC4)s3)cc2=O)cc1	0%	27%	-4	21µM*	-2%	-4%
